Assay results: publication PMC12136788
Changes are numbered by the printed parent chain. The full ranking holds about 5,800 sequences; the median of “enrichment r” is about 0.54, and the highest 2% start at about 16. Many of the other results were omitted from the sample, so the highest values are more common in it than they were.

B1: chr4:48851844:48851957:+|CDS|ENSG00000109180|unk|FALSE|unique (ssRNA)
RNA: GGGAGUUCUACAGUCCGACGAUCAUAUGACUCAAGUGUGAGUGGUCAAUCAUCUUUUGUGACAUCCCCAGCAGCAGACAACAUAGAAAUGCUUCCUCAUUAUGAGCCAAUUCCAUUCAGUUCUUCUAUGAAUGAAUCUGCUCCCAACAGAGGAUUGAGCAUCA
B2: ENSG00000107863:be:win_2201|CDS|ENSG00000107863|bound_else_gene|NA|bound_elsewhere_windowed (ssRNA)
RNA: GGGAGUUCUACAGUCCGACGAUCCUGUCAUCCUAAGGGAAAAACCUCCAUCUGGACGCCAGACACCGCAGCCUUUAAGGCAUCAGUCUUACAUCUUGGCAGUAAAUGACCAGGAGACCGGGUCAGACACUACCUGCUGGCUGCCAACAGAGGAUUGAGCAUCA
B3: chr18:55226207:55226308:-|3pUTR|ENSG00000196628|unk|FALSE|unique (ssRNA)
RNA: GGGAGUUCUACAGUCCGACGAUCAUUUUUACAGCCACACAAUUCUUGGCAUGUAUUAAGAAAAAAAAAAAUCCCUGUUCAAGUAGUUUUUCCACCUAUCAGCACUGAGUAAAUGCCAUAAAUCCAUUGAAAUGGUCUAAAUGUCAACAGAGGAUUGAGCAUCA
B4: chr16:21655520:21655610:+|3pUTR|ENSG00000197006|msi1_unk|total|mutant (ssRNA)
RNA: GGGAGUUCUACAGUCCGACGAUCUCUGUGUUCACAAUUACGUGAAGGGAGGACCCUUGGGGACCGCCAUUCUAAAUAUCAUGCCGGAAUUUAAAAAGCCAAAAUACUAAUUAUUUCUUUGCCGUGUGUAAAGGAAUGUUUUUACAACAGAGGAUUGAGCAUCA
B5: ENSG00000151612:stop:overlap|stop_codon|ENSG00000151612|stop_codon|NA|stop_codon (ssRNA)
RNA: GGGAGUUCUACAGUCCGACGAUCCAGGCCUGUUGGAGAAGGAAGCCAGCAGUGAGGGGGAUUGCAAAGUAGAGAGAGGUUGGUAGAACUGUGGACUGUGAAGAGAUCGAGAAUAGCACAGUUAACUAGGCAUUUGCCUUCGGCCAACAGAGGAUUGAGCAUCA
B6: ENSG00000136451:be:win_551|CDS|ENSG00000136451|bound_else_gene|NA|bound_elsewhere_windowed (ssRNA)
RNA: GGGAGUUCUACAGUCCGACGAUCGAGAUGUGUACCAUCUCAAUCGACACAAGCUCUCCCAUUCAGAUGAGAAACCCUUUGAGUGUCCUAUUUGUAAUCAGCGCUUCAAGAGGAAGGACCGGAUGACUUACCAUGUGAGGUCUCCAACAGAGGAUUGAGCAUCA
B7: chr6:134965076:134965177:-|3pUTR|ENSG00000112339|unk|total|mutant (ssRNA)
RNA: GGGAGUUCUACAGUCCGACGAUCAAAGGAACAAUGUGCAAUUGAUAUGUUUUCCGAUGAGAGAGAAAAAUUAAAGCUAAAAUCCGCUGCAAAGAAGUAUUAAUAAUCACCUCUGCAAAAAUUCUAAGUUGCCAACUGGCAAAGCAACAGAGGAUUGAGCAUCA
B8: ENSG00000070961:be:win_4601|3pUTR|ENSG00000070961|bound_else_gene|NA|bound_elsewhere_windowed (ssRNA)
RNA: GGGAGUUCUACAGUCCGACGAUCUCAGACUAUCAAACUACAAGAGAACCUUAGUCUUUUUUGUUUUUGUCUAAACAUGUUAGUUUAGUGAUGUCUUGGUGAACUGUGAGUGAACUGUAUUGAUUUUUCUAAUCUUUAGAGACCCAACAGAGGAUUGAGCAUCA
B9: chr7:111727939:111728040:-|3pUTR|ENSG00000128512|unk|total|mutant (ssRNA)
RNA: GGGAGUUCUACAGUCCGACGAUCAAGUGGUAAACCGUGAUAAAGACUCCUUUUGUACCUUUUUAUGUUCACUUUUUUUUAUACCGUUUAAUCUUAAAACCAAUACGAUAUUGUCAAACGAUACAAUGUGUGACAAUGUUGUAUCAACAGAGGAUUGAGCAUCA
B10: chr7:111727939:111728040:-|3pUTR|ENSG00000128512|unk|FALSE|unique (ssRNA)
RNA: B9 RNA with C34U, C35A, C83U, C84A
B11: ENSG00000070961:be:win_4651|3pUTR|ENSG00000070961|bound_else_gene|NA|bound_elsewhere_windowed (ssRNA)
RNA: GGGAGUUCUACAGUCCGACGAUCACAUGUUAGUUUAGUGAUGUCUUGGUGAACUGUGAGUGAACUGUAUUGAUUUUUCUAAUCUUUAGAGACCUUCACACAGCAUGAGGGCUGUUGGCAUUUUGAAAAAGGUUAAUAAGUAGACAACAGAGGAUUGAGCAUCA
B12: chr19:811491:811550:+|3pUTR|ENSG00000011304|msi1_unk|FALSE|overlapping (ssRNA)
RNA: GGGAGUUCUACAGUCCGACGAUCUAGCAAUAUUUCCAGUUGACCAAAUAUUCUAAUCUUUUUUCAUUUAUAUGCAAAAGAAAUAGUUUUAAGUAACUUUUUAUAGCAAGAUGAUACAAUGGUAUGAGUGUAAUCUAAACUUCCCAACAGAGGAUUGAGCAUCA
B13: ENSG00000070961:be:win_4701|3pUTR|ENSG00000070961|bound_else_gene|NA|bound_elsewhere_windowed (ssRNA)
RNA: GGGAGUUCUACAGUCCGACGAUCUUUUCUAAUCUUUAGAGACCUUCACACAGCAUGAGGGCUGUUGGCAUUUUGAAAAAGGUUAAUAAGUAGAAGCAUACAUGUUUUCCUUUUGUUUUUGAAACUUGUUUGUAAACAUAAAUACAACAGAGGAUUGAGCAUCA
B14: chr10:110135209:110135310:+|3pUTR|ENSG00000148700|msi1|total|mutant (ssRNA)
RNA: GGGAGUUCUACAGUCCGACGAUCCUCUCUAUUGGAAGAUUUUUUUAAUGUUCUACAUCAUUUAUGUUGUAUUACAAUGUAUGCCGAAACCGUAACCUGUGAACUAUGCUUUUCCAUAACUUUUUAAAAAUAUAUAUAUCUAAACAACAGAGGAUUGAGCAUCA
B15: chr18:3457781:3457936:+|CDS|ENSG00000177426|unk|total|mutant (ssRNA)
RNA: GGGAGUUCUACAGUCCGACGAUCCAACACUCCUCCCCCUACUCCACCGGACCUCAACCAGGACUUCAGUGGAUUUCAGCUUCCCGUGGAUGUUGCACUCAAACGGGCUGCAGAGAUGGAGCUUCAGGCAAAACUUACAGCUUACAACAGAGGAUUGAGCAUCA
B16: chr8:88032264:88032379:-|3pUTR|ENSG00000156103|unk|FALSE|bound_elsewhere (ssRNA)
RNA: GGGAGUUCUACAGUCCGACGAUCACUCCUUAUAAUGUUGCGUCAUUAAAGGUCAAGGGGUCAUGCUAUUAAUCUCAUUGCUAUAGACCAUUAACAUGACUGAACUUUUCCACAAAGUACUUAUGUUUACAAUGCUAUAACCCUCAACAGAGGAUUGAGCAUCA
B17: ENSG00000150457:stop:overlap|stop_codon|ENSG00000150457|stop_codon|NA|stop_codon (ssRNA)
RNA: GGGAGUUCUACAGUCCGACGAUCCAGAUUUAGAAAGCUCUGAUCUGGUGGAUCAGACUGAAGGCUGCCAGCCUGUGUACGUGUAGAUGGGGGCCAGGCACCCCCACCACUCGCUGCCUCCCAGGUCAGGGUCCCGGAGCCGGUCAACAGAGGAUUGAGCAUCA
B18: chr11:118657315:118658441:-|three_prime_utr|ENSG00000118094|control|control|control (ssRNA)
RNA: GGGAGUUCUACAGUCCGACGAUCCCUCCCAGCCUGUCCUCAGAGCGAAGUGGAGGGCAGGGUCACGACCUGGAGGUCAUGGGUAGGGGCCUAGCUCCCUCCUGGAACCUUGAAUAGGGUGGAAAUCCUGCUCUGGAGGGAAGACAACAGAGGAUUGAGCAUCA
B19: chr1:156742365:156742464:-|3pUTR|ENSG00000143321|msi1_unk|total|mutant (ssRNA)
RNA: GGGAGUUCUACAGUCCGACGAUCAUUUCUGAGGUGCACUGGGAGGCUCCCCUUCUAUUUGGGGCUUGAUGACUUUCUUUUUGCCGCUGGGGCUUUGAUGUUCCUUCCAGUGUCAUUUCUCAUCCACAUACCCUGACCUGGCCCCAACAGAGGAUUGAGCAUCA
B20: chr3:44647099:44647200:+|3pUTR|ENSG00000186448|msi1|total|mutant (ssRNA)
RNA: GGGAGUUCUACAGUCCGACGAUCAUUUGUAUGUAAACUACAUAAAGAACUUUCCAAAUUUAACAGUAAUAAGUAAAUACAAUCCGAAAAUAAGCAAAAGACAGACAUUUCACUGAAGUACCGACCGCAAAUAAGCAAAUGAAACAACAGAGGAUUGAGCAUCA
B21: chr19:34227675:34227687:+|3pUTR|ENSG00000257103|msi1_unk|total|mutant (ssRNA)
RNA: GGGAGUUCUACAGUCCGACGAUCUUAAAACAUGAGCAUUAAAUAUAUUUGGAACCGCAGAAGGUUAAGUAAUUUCUUAUGUACCGUUAAACUAAAGCAGUACUUCAGUGGGACUUAACAAGUAUUUUUUCAUCACUGAAAGGUCAACAGAGGAUUGAGCAUCA
B22: chr11:85958428:85958534:-|3pUTR|ENSG00000073921|unk|FALSE|unique (ssRNA)
RNA: GGGAGUUCUACAGUCCGACGAUCAGAAACAAUAACUGAAAUUAACUUUUCUUUUUUUAAAAAAAAUUAUAUUCAGUUUGCAGUAGACAUUCCUUAAGUAUUUGUAUUUAUUUAUGAUUAUCAAUUUUACAUAACAUUAAUAUUCAACAGAGGAUUGAGCAUCA
B23: chr12:125025615:125025697:+|3pUTR|ENSG00000184992|msi1_unk|FALSE|overlapping (ssRNA)
RNA: GGGAGUUCUACAGUCCGACGAUCGGACACAUUCCCAGAAGAGCGGAAAGAUCAUUGACGUGGAACUACACACGAAGUGUAAUUAGUGGGGGAAAAAAUAUUUUUUAAACAAAGGAUAUAACCAUAUUUAGUUGUACAGUAAGACAACAGAGGAUUGAGCAUCA
B24: chr8:30843048:30843149:-|CDS|ENSG00000133863|unk|total|mutant (ssRNA)
RNA: GGGAGUUCUACAGUCCGACGAUCGGAUACUAUAAUUGCUUCCAGAAAGUCAGAUCAUCCAAUAAACGAAGCAACAAUCCGCACCGAAAAUUCUAAAUUUAACAGUAAUUUGCUUGCACACCCAGAUAUUUGUUGUAUCCGUGACAACAGAGGAUUGAGCAUCA
B25: chr3:44647099:44647200:+|3pUTR|ENSG00000186448|msi1|FALSE|unique (ssRNA)
RNA: B20 RNA with C83U, C84A, C120U, C121A, C124U, C125A
B26: chrX:41141081:41141111:+|CDS|ENSG00000124486|msi1_unk|total|mutant (ssRNA)
RNA: GGGAGUUCUACAGUCCGACGAUCCACUCUUCAUACAGUGAAAAAGUACUUUCUUCCAAUAACCGAAAUGGUUCCACAGUUUUCCGAAAACUUAACUGAUGAAGAACUGAAAAAAGAAGCAAAGAAUGAAGCCAAAAAUGAUGCCAACAGAGGAUUGAGCAUCA
B27: ENSG00000067715:stop:overlap|stop_codon|ENSG00000067715|stop_codon|NA|stop_codon (ssRNA)
RNA: GGGAGUUCUACAGUCCGACGAUCAGGAGAAGUUUAUGAAUGAGUUGCAUAAAAUUCCAUUUCAAAGGAAAGAGAGUACCAAUUAGACAAGGGAAGAAGAUGAGAGACUGCCUGAACAGCAUCACUUUUGUAAACUGAGAGUUCCAACAGAGGAUUGAGCAUCA
B28: chr8:30843048:30843149:-|CDS|ENSG00000133863|unk|FALSE|unique (ssRNA)
RNA: B24 RNA with C78U, C79A, C83U, C84A, C138U, C139A

Target: MSI1 full-length (mouse, UniProt Q61474 1-362)
Sequence (Q61474 whole entry): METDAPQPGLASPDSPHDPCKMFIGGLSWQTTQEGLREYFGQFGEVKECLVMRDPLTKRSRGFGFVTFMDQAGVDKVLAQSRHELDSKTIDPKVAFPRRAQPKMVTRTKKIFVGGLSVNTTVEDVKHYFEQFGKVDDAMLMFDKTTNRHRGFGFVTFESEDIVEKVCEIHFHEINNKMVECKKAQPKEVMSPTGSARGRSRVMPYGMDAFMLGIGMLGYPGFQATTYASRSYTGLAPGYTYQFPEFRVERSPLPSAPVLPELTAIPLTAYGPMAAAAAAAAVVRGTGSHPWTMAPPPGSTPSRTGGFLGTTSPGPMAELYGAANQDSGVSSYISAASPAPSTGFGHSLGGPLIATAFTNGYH
Experiment: nsRBNS (natural sequence RNA bind-n-seq); RBNS binding buffer (assumed for nsRBNS): 25 mM Tris pH 7.5, 150 mM KCl, 3 mM MgCl2, 0.01% Triton X-100, 500 ug/ml BSA, 20 U/ml SUPERase-In, 4 C; UNK is unkempt and MSI1 is Musashi-1; names of the RNAs are library labels; protein concentration not given here; high values mean tight binding

Binder	binding signal [enrichment R]
B1	0.341
B2	0.283
B3	0.374
B4	0.282
B5	3.25
B6	0.307
B7	0.346
B8	3.69
B9	3.05
B10	37.8
B11	28.3
B12	0.9
B13	0.664
B14	7.3
B15	0.52
B16	0.72
B17	0.418
B18	0.327
B19	0.353
B20	19.7
B21	1.31
B22	4.67
B23	3.62
B24	1.28
B25	129
B26	0.267
B27	0.457
B28	29.7
